This passage reports Potency results from PubChem BioAssay (NCATS).

Results filed as inconclusive are left out. A number with no mark means an inactive call. Calls of active or inactive are those of the source. Calls follow the shape of the dose curve; as a rule, active = well fitted curve in the direction sought with a large enough effect; inconclusive = small, poorly fitted or top-dose-only effect, or another doubt; inactive = no such curve, though single readings can be large; an effect the other way counts as inactive or inconclusive.

Assay [1] in a line: qHTS of pediatric cancer cell lines to identify multiple opportunities for drug repurposing: Confirmatory screen for BT-37 cells (AID 1347117).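 Also: viability measured after 48 h of compound exposure; nearly all actives have a fitted effect of over 55% in size.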 The gist of the method:
(§1)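 Cells (500-1,000/well) rested 5 h, then received compounds for 48 h; metabolically active cells were measured by CellTiter-Glo luminescence. Final concentrations spanned up to 46 µM (MIPE, 11-point) or 0.59 nM-46 µM (NPC, 8-point) in primary screens, 11-point in follow-ups.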
Background: qHTS replaces the single test concentration by a dilution series.

Assay [2] in a line: qHTS of pediatric cancer cell lines to identify multiple opportunities for drug repurposing: Confirmatory screen for TC32 cells (AID 1347118).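 Also: cells exposed to compound for 48 h before the read; nearly all actives have a fitted effect of over 65% in size.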 The gist of the method: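 Luminescent CellTiter-Glo read-out of metabolically active TC32 cells after 48 h compound exposure. Primary: MIPE 11-point, 0.78 nM–46 µM; NPC 8-point, 0.59 nM–46 µM. Confirmatory: 11-point dilutions.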
Assay [3] in a line: qHTS of pediatric cancer cell lines to identify multiple opportunities for drug repurposing: Confirmatory screen for MG 63 (6-TG R) cells (AID 1347119). Also: nearly all actives have a fitted effect of over 55% in size. The gist of the method:
as §1

The nature of assay [4]: qHTS of pediatric cancer cell lines to identify multiple opportunities for drug repurposing: Confirmatory screen for control Hh wild type fibroblast cells (AID 1347121). Also: nearly all actives have a fitted effect of over 70% in size. The gist of the method:
as §1

Assay [5] in a line: qHTS of pediatric cancer cell lines to identify multiple opportunities for drug repurposing: Confirmatory screen for Rh41 cells (AID 1347123). Also: nearly all actives have a fitted effect of over 60% in size. Put shortly: as §1
Assay [6] in a line: qHTS of pediatric cancer cell lines to identify multiple opportunities for drug repurposing: Confirmatory screen for Rh18 cells (AID 1347125). Also: nearly all actives have a fitted effect of over 55% in size. The gist of the method:
as §1

Assay [7] is described as follows: qHTS of pediatric cancer cell lines to identify multiple opportunities for drug repurposing: Confirmatory screen for Rh30 cells (AID 1347126). Also: nearly all actives have a fitted effect of over 55% in size. Put shortly: as §1
A short description of assay [8]: qHTS of pediatric cancer cell lines to identify multiple opportunities for drug repurposing: Confirmatory screen for OHS-50 cells (AID 1347128). Put shortly:
as §1

The nature of assay [9]: qHTS of pediatric cancer cell lines to identify multiple opportunities for drug repurposing: Confirmatory screen for SK-N-SH cells (AID 1347129).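 Also: cells exposed to compound for 48 h before viability read; nearly all actives have a fitted effect of over 60% in size.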 Put shortly:
as §1

In assay [10] the test system is Zika virus NS2B-NS3 protease. The assay is described as follows: Primary screen GU AMC qHTS for Zika virus inhibitors (AID 1347154). Also: nearly all actives have a fitted effect of over 70% in size. The gist of the method: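 Fluorogenic AMC-substrate cleavage by noncovalent NS2B-NS3 protease complex (25 nM, pH 8.0 Tris buffer with Tween 20) followed for 15 minutes at room temperature (~20% conversion). Percent inhibition from ex340/em450 signal change, fitted by 4-parameter Hill equation.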

Assay [11] is described as follows: qHTS of pediatric cancer cell lines to identify multiple opportunities for drug repurposing: Confirmatory screen for RD cells (AID 1347124).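 Also: cells exposed to compound for 48 h before viability readout; nearly all actives have a fitted effect of over 65% in size.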 The gist of the method: as §1
Assay [12] is described as follows: qHTS of pediatric cancer cell lines to identify multiple opportunities for drug repurposing: Confirmatory screen for Saos-2 cells (AID 1347127). Also: nearly all actives have a fitted effect of over 60% in size. The gist of the method: as §1
Assay [13] is described as follows: qHTS of pediatric cancer cell lines to identify multiple opportunities for drug repurposing: Confirmatory screen for U-2 OS cells (AID 1347122). Also: nearly all actives have a fitted effect of over 65% in size. The gist of the method:
as §1

Assay [14] relates to Zika virus NS2B-NS3 protease (unlinked complex). The assay is described as follows: Primary screen GU Rhodamine qHTS for Zika virus inhibitors: Unlinked NS2B-NS3 protease assay (AID 1347159). Also: nearly all actives have a fitted effect of over 60% in size. The gist of the method: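 Buffer 10 mM Tris-HCl pH 8.0, 0.01% Tween 20. Unlinked protease 25 nM; compound preincubation 15 min, RT, protected from light. Substrate Rhod110, 1.5 microM; ~15% conversion in 15 min.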

The target in another assay is Furin (Homo sapiens) (UniProt P09958). The assay is described as follows: Furin counterscreen qHTS for Zika virus inhibitors (AID 1347149). Also: nearly all actives have a fitted effect of over 70% in size. The gist of the method:
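Counterscreen measures cleavage of 2 microM BOC-RVRR-AMC, below its ~15 microM Km, by 5 nM full-length human furin at pH 7.0 after a 15-min compound preincubation. Inhibition derives from the 15-min fluorescence increase at 37C.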
In general terms: The purpose of a counterscreen is to sort out artefacts and off-target activity.

Assay [15] has as its system Zika virus NS2B-NS3 protease (unlinked complex). The assay is described as follows: Confirmatory screen GU AMC qHTS for Zika virus inhibitors (AID 1347153).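 Also: enzyme at 25 nM with substrate at 10 µM below its Km of 18.3 µM; nearly all actives have a fitted effect of over 70% in size.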 The gist of the method:
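Noncovalent NS2B hydrophilic domain/NS3 protease complex (25 nM) in 10 mM Tris-HCl pH 8.0, 0.01% Tween 20 was preincubated 15 min at room temperature with compounds. Then 10 µM AMC substrate (Km 18.3 µM) was added; fluorescence was read over 15 min and fitted to a 4-parameter Hill equation.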

The nature of assay [16]: ZIKV-mCherry secondary qHTS for Zika virus inhibitors (AID 1347158). The gist of the method:
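Percent infection is the share of Hoechst-identified Vero nuclei with mCherry signal above 450 RFU (3 SD over negative controls). Cells were infected with recombinant ZIKV-mCherry at MOI 1 after compound addition and imaged 48–72 h later.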
Potency is read from the fitted curve at half-maximal effect.

Furin (Homo sapiens), sequence (P09958 whole entry, looked up): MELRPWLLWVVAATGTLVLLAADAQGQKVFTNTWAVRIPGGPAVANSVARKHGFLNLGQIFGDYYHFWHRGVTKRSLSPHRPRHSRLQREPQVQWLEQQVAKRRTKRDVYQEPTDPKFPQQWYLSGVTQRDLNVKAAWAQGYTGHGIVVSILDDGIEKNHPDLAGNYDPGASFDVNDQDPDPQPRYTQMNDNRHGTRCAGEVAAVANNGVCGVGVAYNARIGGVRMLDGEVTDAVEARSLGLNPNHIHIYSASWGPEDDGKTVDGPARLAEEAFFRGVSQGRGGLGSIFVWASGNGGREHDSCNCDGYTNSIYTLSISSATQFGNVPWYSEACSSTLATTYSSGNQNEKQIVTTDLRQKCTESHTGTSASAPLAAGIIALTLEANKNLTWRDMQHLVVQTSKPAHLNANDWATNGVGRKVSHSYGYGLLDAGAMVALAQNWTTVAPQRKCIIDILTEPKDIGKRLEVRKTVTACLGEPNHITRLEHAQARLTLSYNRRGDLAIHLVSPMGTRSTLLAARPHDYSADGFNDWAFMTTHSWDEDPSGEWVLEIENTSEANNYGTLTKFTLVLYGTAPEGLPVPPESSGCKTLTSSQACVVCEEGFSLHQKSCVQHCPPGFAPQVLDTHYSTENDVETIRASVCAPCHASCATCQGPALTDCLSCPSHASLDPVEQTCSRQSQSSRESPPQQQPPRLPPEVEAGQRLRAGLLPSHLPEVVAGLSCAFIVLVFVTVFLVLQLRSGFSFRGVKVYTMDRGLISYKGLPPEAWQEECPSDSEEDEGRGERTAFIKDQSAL

As to `C[C@@H](Oc1cc(-n2cnc3ccc(CN4CCN(C)CC4)cc32)sc1C(N)=O)c1ccccc1C(F)(F)F`, the Potency in [1] is 0.24 µM (active); in [2], 0.0537 µM (active); in assay [3], 0.0603 µM (active); in assay [4], 42.7 µM (active); in assay [5] it was 4.14 µM (active); in assay [6] it was 47.9 µM (active). Also, the results for the Potency in assay [7], in [8] and in assay [9] were 13.1 µM (active), 0.0759 µM (active) and 13.2 µM (active), respectively. Also, in assay [10], the Potency result was “inactive”.

Turning to `CC[C@@H]1C(=O)N(C)c2cnc(Nc3ccc(C(=O)NC4CCN(C)CC4)cc3OC)nc2N1C1CCCC1`, the Potency in assay [1] is 0.131 µM (active); in [2], 0.0522 µM (active); in assay [3] it was 0.0928 µM (active); in assay [4], 18.5 µM (active); in [11], 0.0465 µM (active); in assay [6], 18.5 µM (active). Moreover, the Potency in [12] is 0.0369 µM (active); in assay [8], 0.0522 µM (active); in assay [9], 6.62 µM (active). Further, the Potency entry in assay [10] is “inactive”.

Turning to `CNC(=O)c1ccc(N2C(=S)N(c3cnc(C#N)c(C(F)(F)F)c3)C(=O)C23CCC3)cc1F`, the Potency result in [1], in assay [2], in assay [3], in assay [4], in assay [13] and in assay [5] was “inactive” throughout. Moreover, the Potency entry in [11], in assay [6], in assay [7], in assay [12], in assay [8] and in assay [9] was “inactive” throughout. The Potency result in assay [10] is “inactive”.

For the molecule `CNC(=O)CN1CCC(Oc2cc3c(Nc4cccc(Cl)c4F)ncnc3cc2OC)CC1`, the Potency is 0.928 µM (active) in assay [1], 1.04 µM (active) in assay [2], 5.85 µM (active) in assay [6] and 10.4 µM (active) in assay [7]. Further, the Potency result in [3], in assay [4], in assay [9], in [10] and in assay [14] was “inactive” in each case.

For `Cc1c(NC(=O)OC[C@@H]2COCCN2)cn2ncnc(Nc3ccc4c(cnn4Cc4cccc(F)c4)c3)c12`, the Potency in assay [1] is 18.5 µM (active); in [2] it was 26.1 µM (active). For the same molecule, the Potency entry in assay [3], in assay [4], in [11], in assay [12], in [10] and in assay [14] was “inactive” throughout.

For the molecule `Cc1cnc(Nc2ccc(F)cc2Cl)nc1-c1c[nH]c(C(=O)N[C@H](CO)c2cccc(Cl)c2)c1`, the Potency entry in [1], in assay [2], in [3], in assay [4], in assay [6] and in [12] was “inactive” throughout. In addition, the Potency in assay [5] was 18.5 µM (active); in assay [9] it was 18.7 µM (active); in [14] it was 39.8 µM (active).

Consider `COc1cccc(Nc2c(C(N)=O)cnc3c(C)cc(S(=O)(=O)c4cccc(C(=O)N(C)C)c4)cc23)c1`, for which the Potency entry in [1], in assay [3], in assay [4], in [13], in [12] and in assay [8] was “inactive” in each case. Also, the Potency entry in [9] and in assay [10] was “inactive” throughout. Moreover, in [2], the Potency is 0.512 µM (active).

Turning to `CC1(C)OC2=C(C(=O)c3ccccc3C2=O)[C@H](NCc2ccccc2)[C@H]1O`, the Potency in [1] was 5.22 µM (active); in [2] it was 4.14 µM (active); in assay [3] it was 16.5 µM (active); in assay [4], 13.1 µM (active); in [13], 1.85 µM (active); in assay [5], 2.93 µM (active). Besides, the Potency is 8.27 µM (active) in [11]; 7.37 µM (active) in [6]; 8.27 µM (active) in assay [12]; 7.37 µM (active) in [8]; 5.9 µM (active) in assay [9]. Moreover, the Potency entry in assay [10] is “inactive”.

Turning to `C[C@@]12O[C@@H](C[C@]1(O)CO)n1c3ccccc3c3c4c(c5c6ccccc6n2c5c31)CNC4=O`, the Potency in assay [1] was 2.93 µM (active); in assay [2], 0.657 µM (active); in assay [3], 1.47 µM (active); in assay [4], 18.5 µM (active); in [13], 0.737 µM (active); in assay [5], 8.27 µM (active). Also, the Potency in assay [6] is 3.69 µM (active); in [7], 2.33 µM (active); in [12] it was 1.31 µM (active); in assay [8], 4.65 µM (active); in assay [9], 5.26 µM (active); in the assay with Furin (Homo sapiens), 7.62 µM (active). Moreover, the Potency is 24.1 µM (active) in assay [15], 21.5 µM (active) in assay [10] and 8.91 µM (active) in [16].

Regarding `C=CC(=O)Nc1cccc(Oc2nc(Nc3ccc(N4CCN(C)CC4)cc3OC)ncc2Cl)c1`, the Potency in assay [1] was 20.8 µM (active); in assay [2] it was 14.7 µM (active); in assay [3], 23.3 µM (active); in assay [6], 20.8 µM (active); in [7], 13.1 µM (active); in [12], 23.3 µM (active). For the same molecule, the Potency in [9] is 18.7 µM (active). Moreover, the Potency result in assay [4], in assay [10] and in assay [14] was “inactive” throughout.

On to `CC1=C(CO)C(=O)O[C@@H]([C@@H](C)[C@H]2CC[C@H]3[C@@H]4C[C@H]5O[C@]56[C@@H](O)C=CC(=O)[C@]6(C)[C@@H]4CC[C@]23C)C1`, for which the Potency entry in assay [1], in assay [2], in assay [3], in assay [4], in assay [13] and in assay [5] was “inactive” in each case. For the same molecule, the Potency result in assay [12], in [9] and in assay [10] was “inactive” in each case.

On to `COC(=O)Nc1nc2ccc(C(=O)c3ccc(F)cc3)cc2[nH]1`, for which the Potency is 2.61 µM (active) in assay [1]; 1.17 µM (active) in assay [2]; 1.47 µM (active) in assay [3]; 2.93 µM (active) in assay [11]; 1.85 µM (active) in assay [12]; 2.61 µM (active) in [8]. In addition, the Potency entry in [4], in assay [6], in assay [7], in assay [9] and in assay [10] was “inactive” in each case.

Take `CC1(C)CCC(c2ccc(Cl)cc2)=C(CN2CCN(c3ccc(C(=O)NS(=O)(=O)c4ccc(N[C@H](CCN5CCOCC5)CSc5ccccc5)c(S(=O)(=O)C(F)(F)F)c4)cc3)CC2)C1`: the Potency entry in assay [1], in [2], in [3], in assay [4], in [11] and in assay [6] was “inactive” each time. Besides, the Potency result in [12] and in [8] was “inactive” each time. Also, in [14], the Potency was 2.24 µM (active).

Take `Cc1[nH]nc2ccc(-c3cncc(OC[C@@H](N)Cc4ccccc4)c3)cc12`: the Potency in assay [1] was 2.93 µM (active); in assay [2] it was 2.93 µM (active); in assay [3], 3.69 µM (active); in assay [4] it was 23.3 µM (active); in assay [6], 8.27 µM (active); in [7] it was 47.9 µM (active). Moreover, the figures for the Potency in assay [12], in assay [8] and in [9] were 4.65 µM (active), 4.65 µM (active) and 2.15 µM (active), respectively. The Potency entry in assay [14] was “inactive”.
